Measurements published in PubChem BioAssay (NCATS).
Records with an inconclusive call do not appear. Where a call stands in place of a potency, no number is given. The source made the active and inactive calls. Calls follow the shape of the dose curve; as a rule, active = well fitted curve in the direction sought with a large enough effect; inconclusive = small, poorly fitted or top-dose-only effect, or another doubt; inactive = no such curve, though single readings can be large; an effect the other way counts as inactive or inconclusive.

What was measured:
[1] = target: Single-stranded DNA cytosine deaminase (Homo sapiens) (UniProt Q9GZX7); assay: Validation qHTS assay for inhibitors of Activation Induced Cytidine Deaminase (AID): AID signal (AID 1347429); also: potency is read from the fitted curve at half-maximal effect
Chain of Single-stranded DNA cytosine deaminase (Homo sapiens) (Q9GZX7 whole entry, looked up): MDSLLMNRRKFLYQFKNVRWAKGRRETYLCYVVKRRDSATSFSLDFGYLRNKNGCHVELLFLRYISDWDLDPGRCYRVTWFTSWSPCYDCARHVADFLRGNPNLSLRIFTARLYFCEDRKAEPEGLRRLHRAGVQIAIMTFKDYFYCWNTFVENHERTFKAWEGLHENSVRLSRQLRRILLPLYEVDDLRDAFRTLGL
Procedure, shortened: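 Compounds (final up to 114 uM) preincubated with AID plus UDG; 250 nM DJC20/DJC23 substrate mix (4x stock) added, 4 hr at room temperature, then NaOH, 30 min. Read 1 fluorescence at 540 nm excitation, 590 nm emission.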

[2] = Primary qHTS for inhibitors of La Crosse Virus (LACV) - induced cell death in SH-SY5Y cells (AID 1508616); also: potency is read from the fitted curve at half-maximal effect
Procedure, shortened: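 Rescue of virus-induced death was read as ATPLite luminescence after 6 days at 37C, scaled between DMSO wells with LACV and without virus. Cells were SH-SY5Y, 6000/well, infected at 0.01 MOI after compound addition.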

[3] = Primary qHTS for small molecule stabilizers of the endoplasmic reticulum resident proteome: Secreted ER Calcium Modulated Protein (SERCaMP) assay (AID 1508630)
Procedure, shortened: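 The SH-SY5Y reporter protocol was run at 3 concentrations up to 38.3 uM (primary) or 11 concentrations (follow-up): 16 h compound, 100 nM thapsigargin for 4 h, then extracellular luciferase luminescence.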

Papain (Carica papaya) = Papain (Carica papaya) (UniProt P00784); assay: Primary qHTS assay for inhibitors of the protease papain (AID 1645873);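 also: papain turnover of Z-FR-AMC read as the AMC fluorescence gain over 10 min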; also: potency is read from the fitted curve at half-maximal effect
Chain of Papain (Carica papaya) (P00784 whole entry, looked up): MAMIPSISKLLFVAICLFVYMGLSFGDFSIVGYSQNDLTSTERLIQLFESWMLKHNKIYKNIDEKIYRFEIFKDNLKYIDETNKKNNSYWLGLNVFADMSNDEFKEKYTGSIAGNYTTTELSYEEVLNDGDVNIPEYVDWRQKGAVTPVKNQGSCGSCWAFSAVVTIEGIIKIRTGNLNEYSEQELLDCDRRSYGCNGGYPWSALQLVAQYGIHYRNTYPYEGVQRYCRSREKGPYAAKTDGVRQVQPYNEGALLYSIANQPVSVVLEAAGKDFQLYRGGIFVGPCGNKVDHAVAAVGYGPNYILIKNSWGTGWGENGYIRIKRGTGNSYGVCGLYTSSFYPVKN

[4] = target: Calcium and integrin-binding protein 1 (Homo sapiens) (UniProt Q99828); assay: Validation qHTS for Identification of Calcium Integrin Binding protein 1 (CIB1) Competitor (AID 1508618)
Chain of Calcium and integrin-binding protein 1 (Homo sapiens) (Q99828 whole entry, looked up): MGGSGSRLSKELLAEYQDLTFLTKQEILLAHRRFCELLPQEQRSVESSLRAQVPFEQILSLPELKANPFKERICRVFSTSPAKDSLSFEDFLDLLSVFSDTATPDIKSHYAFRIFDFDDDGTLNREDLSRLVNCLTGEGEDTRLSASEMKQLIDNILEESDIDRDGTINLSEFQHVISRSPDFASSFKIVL
Procedure, shortened: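 Fluorescence polarization with 1 uM CIB1-GST and 100 nM FITC-alphaIIb peptide in HEPES pH 7.4, NaCl, 5 mM CaCl2, Tween20. Compounds at up to 114 uM final, preincubated with protein 15 min; read after 15 min more at RT.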

[5] = Counterscreen qHTS for small molecule stabilizers of the endoplasmic reticulum resident proteome: GLuc-NoTag assay (AID 1508627); also: potency is read from the fitted curve at half-maximal effect
Procedure, shortened: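 Counterscreen line: SH-SY5Y-GLuc-NoTag. Seed, 5 h; compound, 19 h; thapsigargin 100 nM, 4 h; 37C/5% CO2. Readout: secreted GLuc luminescence, coelenterazine 0.07x final, no lysis.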

Row | Structure (SMILES) | Potency [1] | Potency [2] | Potency [3] | Potency (Papain (Carica papaya)) | Potency [4] | Potency [5]
1 | CC(=O)N[C@@H](Cc1c[nH]c2ccccc12)C(=O)OCc1cc(C(F)(F)F)cc(C(F)(F)F)c1 | inactive | inactive | inactive | inactive | – | –
2 | Brc1c(Br)c(Br)c2[nH]cnc2c1Br | inactive | inactive | – | inactive | inactive | –
3 | CCOC(=O)C12CC1/C(=N/O)c1ccccc1O2 (configuration not stated) | inactive | inactive | – | inactive | inactive | –
4 | C[C@H](O)C(=O)C1=Nc2c(nc(N)[nH]c2=O)NC1 | inactive | inactive | inactive | 28.2 µM (active) | – | –
5 | CCCCS(=N)(=O)CC[C@H](N)C(=O)O (some centres not stated) | inactive | inactive | – | inactive | inactive | –
6 | CCCCCCC/C=C\CCCCCCCCC(=O)O | 70.8 µM (active) | inactive | inactive | – | – | –
7 | Cc1cc(Cn2cnc3c2C[C@@H](C(=O)O)N(C(=O)C(c2ccccc2)c2ccccc2)C3)ccc1N | inactive | inactive | inactive | inactive | – | –
8 | C#CC(N)CCC(=O)O (configuration not stated) | inactive | inactive | – | inactive | inactive | –
9 | C/C(=C\c1ccc(C(=O)O)cc1)c1ccc2c(c1)C(C)(C)CCC2(C)C | inactive | inactive | inactive | – | – | –
10 | O=C1NC(=O)c2cc(Nc3ccccc3)c(Nc3ccccc3)cc21 | inactive | inactive | – | inactive | inactive | –
11 | O=c1[nH]c(=O)c2nc3ccccc3nc2[nH]1 | inactive | inactive | inactive | inactive | – | –
12 | C=C1C(=O)O[C@@H]2[C@H]3O[C@]3(C)CCC=C(C)CC[C@@H]12 | inactive | inactive | inactive | inactive | – | –
13 | N#C/C(=C\c1ccc(O)c(O)c1)C(=O)NCCCNC(=O)/C(C#N)=C/c1ccc(O)c(O)c1 | inactive | inactive | – | 22.4 µM (active) | – | 20 µM (active)
14 | Cn1c(=O)c2[nH]c(-c3ccc(S(=O)(=O)O)cc3)nc2n(C)c1=O | inactive | inactive | inactive | 25.1 µM (active) | – | –
15 | N[C@@H](CCC(=O)N[C@H](CSN=O)C(=O)NCC(=O)O)C(=O)O | inactive | inactive | inactive | inactive | – | –
16 | C[C@@]1(C2CCCC2)Cc2cc(OCC(=O)O)c(Cl)c(Cl)c2C1=O | inactive | inactive | inactive | inactive | – | –

Row | Structure (SMILES) | Potency [1] | Potency [2] | Potency [3] | Potency (Papain (Carica papaya)) | Potency [4] | Potency [5]
17 | c1ccc(C(NCCNC(c2ccccc2)c2ccccc2)c2ccccc2)cc1 | inactive | inactive | – | inactive | inactive | –
18 | NC(=O)c1cc[n+](CC2=C(C(=O)O)N3C(=O)[C@@H](NC(=O)[C@@H](c4ccccc4)S(=O)(=O)[O-])[C@H]3SC2)cc1 | inactive | inactive | inactive | inactive | – | –
19 | O=c1onc2cnc3ccccc3n12 | inactive | inactive | inactive | – | – | –
20 | CCC1(O)CC2CN(CCc3c([nH]c4ccccc34)[C@@](C(=O)OC)(c3cc4c(cc3OC)N(C)C3[C@]45CCN4CC=C[C@@](CC)([C@@H](OC(C)=O)[C@]3(O)C(=O)OC)[C@H]45)C2)C1 (some centres not stated) | inactive | inactive | inactive | – | – | –
21 | O=C(N[C@@H](Cc1ccccc1)C(=O)CCl)OCc1ccccc1 | inactive | 1 µM (active) | inactive | 15.8 µM (active) | – | –
22 | c1ccc(C2CN3CCSC3=N2)cc1 (configuration not stated) | inactive | inactive | – | inactive | inactive | –
23 | CCCC[C@@]1(C2CCCC2)Cc2cc(OCC(=O)O)c(Cl)c(Cl)c2C1=O | inactive | inactive | inactive | 25.1 µM (active) | – | –
24 | O=C(O)/C(=C/c1c(C(=O)O)[nH]c2cc(Cl)cc(Cl)c12)c1ccccc1 | inactive | inactive | inactive | – | – | –
25 | C=CCn1c(=O)c2c(nc(-c3ccc(S(=O)(=O)O)cc3)n2C)n(C)c1=O | inactive | inactive | inactive | 25.1 µM (active) | – | –
26 | C=C1C[C@@]23CC[C@H]4[C@@](C)(CCC[C@@]4(C)C(=O)OC4OC(CO)C(O)C(O)C4O)[C@@H]2CC[C@]1(OC1OC(CO)C(O)C(O)C1OC1OC(CO)C(O)C(O)C1O)C3 (some centres not stated) | inactive | inactive | – | inactive | inactive | –
27 | Nc1nc2c(nc(Br)n2C2OC3COP(=O)(O)O[C@@H]3C2O)c(=O)[nH]1 (some centres not stated) | inactive | inactive | – | inactive | inactive | –
28 | N#Cc1cc2nc(O)c(O)nc2cc1[N+](=O)[O-] | inactive | inactive | inactive | – | – | –
29 | N#CC(=C(\N)Sc1ccccc1N)/C(C#N)=C(/N)Sc1ccccc1N | inactive | inactive | inactive | – | – | –
30 | Cc1cccc(C2CN(C)CCc3c2cc(O)c(O)c3Cl)c1 (configuration not stated) | inactive | inactive | – | inactive | inactive | –
31 | NC(=O)CC[C@H](N)C(=O)O | inactive | inactive | – | inactive | inactive | –
